PubChem BioAssay AID1376 (SRMLSC, 2008)
The whole screen tested about 220,000 compounds, of which about 530 (0.24%) were called active. This excerpt belongs to a sample that is enriched for actives. Entries with a potency or affinity are not part of this list. Unmarked numbers belong to inactive results. Rule as the data show it: active = inhibition above about 13%; inconclusive = no clear call, values can overlap the other calls; inactive = below that.

Target: Bifunctional protein GlmU (Mycobacterium tuberculosis (strain ATCC 25618 / H37Rv)) (UniProt P9WMN3)
Sequence (P9WMN3 whole entry, looked up): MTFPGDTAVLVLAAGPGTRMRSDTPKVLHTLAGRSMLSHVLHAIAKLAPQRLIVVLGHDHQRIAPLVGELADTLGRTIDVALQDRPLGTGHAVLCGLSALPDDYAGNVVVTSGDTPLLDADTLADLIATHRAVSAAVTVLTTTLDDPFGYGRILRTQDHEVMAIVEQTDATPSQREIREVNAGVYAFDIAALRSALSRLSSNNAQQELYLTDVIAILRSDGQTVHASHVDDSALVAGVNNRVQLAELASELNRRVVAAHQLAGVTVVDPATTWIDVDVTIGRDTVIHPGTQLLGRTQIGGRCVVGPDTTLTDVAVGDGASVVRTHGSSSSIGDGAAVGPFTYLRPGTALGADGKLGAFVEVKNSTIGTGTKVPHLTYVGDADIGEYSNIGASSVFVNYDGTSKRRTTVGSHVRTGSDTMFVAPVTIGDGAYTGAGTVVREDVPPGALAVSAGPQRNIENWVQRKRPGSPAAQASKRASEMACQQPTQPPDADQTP
Assay: inhibition of mycobacterial GlmU enzyme – biochemical, glucosamine-1-phosphate acetyltransferase (AID 1376);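 also: 0% = complete reaction with vehicle and 100% = reaction without substrate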
Details: M. tuberculosis GlmU acetyltransferase enzyme assay; hits give high values;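 tested at 30 µM in the primary screen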

Question: For `CS(=O)(=O)c1nsc2nc(=O)c(/C=C3\C=Nc4ccccc43)c(N)n12`, which inhibition is on record?
Answer: 9.05%

Question: Which inhibition does the source give for `CSc1cccc(NC(=O)C2CCCN2S(=O)(=O)c2ccc(Br)s2)c1` (configuration not stated) here?
Answer: 7.56%

Question: With `CCOc1ccccc1/C=N/NC(=O)CNC(=O)c1ccc(S(=O)(=O)N2CCOCC2)cc1` as the molecule, how does the inhibition read?
Answer: 0.48%

Question: How did the inhibition turn out when `Cc1ccc(C(c2c(O)nc3n(c2=O)CCS3)c2c(O)nc3n(c2=O)CCS3)cc1` was run?
Answer: -1.5%

Question: For `Cn1c(SCC(=O)N2CCOCC2)nnc1-c1ccc2ncccc2c1`, which inhibition is on record?
Answer: 13.7% (active)

Question: How did the inhibition turn out when `CCOc1ccc(C(=O)SC2=NCCS2)cc1` was run?
Answer: 8.72%

Question: `CC(OC(=O)c1ccco1)C(=O)NC1CCCCC1` (configuration not stated) was tested. Which inhibition did it give?
Answer: -0.47%

Question: `COc1ccc(C(CNC(=O)c2ccc(S(=O)(=O)N(C)C)cc2)N2CCCCC2)cc1` (configuration not stated) was tested. Which inhibition did it give?
Answer: 0.14%

Question: For `Cc1occc1C(=O)N/N=C/c1cnn(C)c1C`, which inhibition is on record?
Answer: 0.23%

Question: Which inhibition does the source give for `CC1CC(C)(C)NC(=S)N1CCCC(=O)NCc1ccccc1` (configuration not stated) here?
Answer: -0.79%

Question: How did the inhibition turn out when `COC(=O)C1(CO)NC(c2cccs2)C2C(=O)N(c3ccccc3)C(=O)C21` (configuration not stated) was run?
Answer: -2.08%

Question: How did the inhibition turn out when `CCOC(=O)N1CCN(CC(=O)N2c3ccccc3CCc3ccccc32)CC1` was run?
Answer: -2.37%

Question: `Cc1ccc(-n2c(C)nc3c(cnn3-c3ccc(F)cc3)c2=O)cc1C` was tested. Which inhibition did it give?
Answer: -3.89%

Question: Which inhibition does the source give for `CC(=O)c1ccc(C)cc1OC(=O)c1cccc(F)c1` here?
Answer: 3.37%

Question: For `COc1ccc(-c2ccc(-c3noc(-c4ccco4)n3)c(OC)n2)cc1`, which inhibition is on record?
Answer: 1.18%

Question: `CC1CN=C(NCCc2ccccc2)S1` (configuration not stated) was tested. Which inhibition did it give?
Answer: -5.97%

Question: For `C=CCNC(=O)NS(=O)(=O)c1ccc(C)cc1`, which inhibition is on record?
Answer: 1.33%

Question: For `COc1ccccc1C1C(C(=O)NCc2ccccc2)=C(C)Nc2ncnn21` (configuration not stated), which inhibition is on record?
Answer: -0.29%

Question: With `Cc1cc(C)n2c(SCCN3C(=O)c4ccccc4C3=O)nnc2n1` as the molecule, how does the inhibition read?
Answer: 0.6%

Question: Which inhibition does the source give for `Cc1cc(C(=O)Nc2ccc(C)c(S(=O)(=O)N3CCOCC3)c2)c(C)o1` here?
Answer: -1.51%

Question: How did the inhibition turn out when `O=C1NC(=S)N(Cc2ccco2)C(=O)/C1=C\c1cccs1` was run?
Answer: 96% (active)

Question: How did the inhibition turn out when `Clc1ccc(N=c2ssnc2Cl)cc1` was run?
Answer: 19.9% (active)

Question: How did the inhibition turn out when `Cn1cnnc1SCc1ccc(C(=O)N/N=C(\CCC(=O)O)c2ccc(C(C)(C)C)cc2)cc1` was run?
Answer: -2.55%

Question: Which inhibition does the source give for `CCOc1ccc(OCC(=O)c2c(O)c3ccccc3oc2=O)cc1` here?
Answer: 14.2% (active)

Question: `OCCN1CCN(CC(O)C(F)(F)F)CC1` (configuration not stated) was tested. Which inhibition did it give?
Answer: 0.82%

Question: `CC(C)Oc1ccc(C2CNC(=O)C2)cc1` (configuration not stated) was tested. Which inhibition did it give?
Answer: 5.76%

Question: `c1ccc(CSc2ccc(-c3cccnc3)nn2)cc1` was tested. Which inhibition did it give?
Answer: -0.08%

Question: With `O=C(Nc1cccc(NC(=O)c2nccc3ccccc23)c1)c1ccco1` as the molecule, how does the inhibition read?
Answer: -1.26%

Question: Which inhibition does the source give for `COc1ccc(C(C(=O)NC(C)(C)C)N(Cc2ccc(C)cc2)C(=O)CCC(=O)Nc2cc(C)on2)cc1` (configuration not stated) here?
Answer: 5.39%

Question: Which inhibition does the source give for `Cc1c(-c2ccco2)[n+](=O)c2c(n1[O-])CCC2` here?
Answer: 14.9% (active)

Question: `Cc1ccc2nc3c(nc2c1C)C(O)=C3O` was tested. Which inhibition did it give?
Answer: 2.69%

Question: Which inhibition does the source give for `Cc1nc2cccc(C(=O)NCc3ccccc3)c2o1` here?
Answer: -4.24%

Question: Which inhibition does the source give for `COC(=O)c1cc(OC)cc(O)c1C(=O)c1c(O)cc(C)cc1O` here?
Answer: 1.11%

Question: For `COc1ccc(Nc2nnc(SCc3cc([N+](=O)[O-])cc4c3OCOC4)s2)cc1`, which inhibition is on record?
Answer: -5.67%

Question: Which inhibition does the source give for `Cc1nccn1CCCN1C(=O)OC2(CCCCC2)C1(C)O` (configuration not stated) here?
Answer: -0.12%

Question: For `Cc1ccc([N+](=O)[O-])cc1N(CC(=O)NCC1CCCO1)S(C)(=O)=O` (configuration not stated), which inhibition is on record?
Answer: 1.08%

Question: `Cc1ccc(C2C(C(=O)c3cccs3)=C(O)C(=O)N2c2nnc(C)s2)cc1` (configuration not stated) was tested. Which inhibition did it give?
Answer: 2.85%

Question: For `O=c1/c(=C\c2ccc(O)cc2)sc2n1C(c1ccccc1)C(c1ccccc1)=NN=2` (configuration not stated), which inhibition is on record?
Answer: 15.3% (active)

Question: With `Cc1ccc(CCNC(=O)CCS(=O)(=O)c2ccc(Br)cc2)cc1` as the molecule, how does the inhibition read?
Answer: -0.29%

Question: With `Cc1ccc(O)c(CO)n1` as the molecule, how does the inhibition read?
Answer: 15% (active)

Question: For `O=[N+]([O-])c1c(N2CCN(CCO)CC2)nc2ccccn12`, which inhibition is on record?
Answer: 15.2% (active)

Question: How did the inhibition turn out when `Cn1cccc1CC(=O)N/N=C/c1cccc([N+](=O)[O-])c1` was run?
Answer: -5.88%

Question: For `COc1ccc(Nc2cccc(Cl)c2)c(C(=O)O)c1`, which inhibition is on record?
Answer: 13.1% (active)

Question: How did the inhibition turn out when `Cc1ccc(NC(=O)Cn2nnc3ccccc32)cc1` was run?
Answer: -1.28%

Question: Which inhibition does the source give for `CCOC(=O)N1CCC(N(CCN(C)C)C(=S)Nc2ccccc2Cl)CC1` here?
Answer: 0.75%

Question: How did the inhibition turn out when `c1ccc(CSc2nnc(-c3ccco3)n2Cc2ccco2)cc1` was run?
Answer: 13% (active)

Question: `CCOC(=O)CSc1nnc(-c2ccc3ncccc3c2)n1C` was tested. Which inhibition did it give?
Answer: 0.08%
